Screening results as filed in PubChem.
KB-3-1 cytotox: kills parental KB-3-1 adenocarcinoma cells; Potency, µM (top dose mostly 46.1 µM), most hits filed as cytotoxic; KB-3-1 viability, CellTiter-Glo ATP luminescence, 72 h; 400,000 compounds, 1.4% hits; further: on the % scale 0 is the no-effect control and ±100 the full control effect; nearly all actives have a fitted effect of over 60% in size
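KB-3-1 cells, DMEM (no phenol red) + 10% FBS; compound by pin transfer, 72 h, 37 °C. Readout: CellTiter-Glo luminescence after 10 min. Data normalized, curve-fitted.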
MCF10A rereplic: inducers of DNA re-replication in MCF 10A breast cells. Potency, µM (doses to about 46.1 µM), for inactives: at the highest dose activity, positive = re-replication, hits mostly activators. 350,000 compounds, 2.9% hits. MCF 10A DNA re-replication, Hoechst nuclear intensity, 48 h. AID 624296; further: % of control where 0% means no effect; nearly all actives have a fitted effect of over 50% in size
ELG1 repair inh: blocks ELG1-dependent DNA repair in HEK293T cells; 330,000 compounds, 2.3% hits; Potency, µM (titrated, usually from 46.1 µM), for the others: at the highest dose activity change, negative = inhibition, actives largely listed as inhibitors; HEK293T ELG1-luciferase reporter, luminescence, 16 h; DNA damage induced by 5-fluorouridine; AID 504467; further: on the % scale 0 is the no-effect control and ±100 the full control effect; nearly all actives have a fitted effect of over 55% in size
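Luminescence from the luciferase reporter, measured 30 min after ONE-Glo reagent at room temperature, was the read-out. Beforehand, 2,000 cells per well were exposed for 16 hr at 37 °C to 5-fluorouridine together with compound or vehicle.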
SW480 rerep: induces DNA re-replication in SW480 colon adenocarcinoma cells; AID 624297; 340,000 compounds, 1.8% hits; SW480 DNA re-replication, Hoechst DNA content imaging, 48 h; Potency, µM (series often up to 46.1 µM), for the others: top-dose re-replication activation, hits mostly activators; further: % of control where 0% means no effect; nearly all actives have a fitted effect of over 55% in size
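Readout is total intensity of Hoechst-stained nuclei, excited at 405 nm and collected at 500-530 nm. Compound treatment lasted 48 hr at 37 C in 5% CO2 before staining.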
KB-V1 cytotox: KB-V1 MDR subline cytotoxicity | 400,000 compounds, 3.4% hits | Potency, µM (titrated, usually from 46.1 µM), usual class: cytotoxic | KB-V1 MDR cells viability, CellTiter-Glo, 72 h | AID 1347076; further: on the % scale 0 is the no-effect control and ±100 the full control effect; nearly all actives have a fitted effect of over 60% in size
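KB-V1 cells (P-gp-expressing MDR subline of KB-3-1) in phenol-red-free DMEM with 10% FBS were exposed to library compounds over a concentration series for 72 h at 37 degrees C. Viability read by CellTiter-Glo luminescence; concentration-effect curves fitted after normalization.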
Active calls of the source: *; i = inactive; ? = inconclusive; · = not tested or not shown; [ ] = remark or other dose. Only some compounds are listed: those with a hit (about 8.1% of all), similar ones and a draw of the others. The call rests on the fitted dose curve; in most records, active means well fitted curve in the direction sought with a large enough effect; inconclusive means small, poorly fitted or top-dose-only effect, or another doubt; inactive means no such curve, though single readings can be large; an effect the other way counts as inactive or inconclusive. Potency means the concentration at half of the fitted maximal effect.

SMILES	KB-3-1 cytotox	MCF10A rereplic	ELG1 repair inh	SW480 rerep	KB-V1 cytotox
O=[N+]([O-])c1ccc(CP(=O)(c2ccccc2)c2ccccc2)cc1	i	0%	-6%	0%	?
COc1cc([N+](=O)[O-])cc(/C=N/NC(=O)c2ccc(C)nc2)c1O	?	15µM*	-11%	·	?
CC(C)N(Cc1nc(-c2ccc(Cl)cc2)no1)C(=O)/C=C/c1ccccc1	i	?	1%	15%	16µM*
Nc1c(Br)cc(/C=C2\C=Cc3ccccc32)cc1Br	i	·	·	·	i
C[C@@H]1COc2cccc(N3CCSCC3)c2S(=O)(=O)N1	i	·	·	·	i
O=C(CSc1nnc(NC(=O)c2cccc(F)c2)s1)NC1CCCC1	i	5%	?	20%	i
O=C(NCC(F)(F)F)[C@H]1O[C@@H](n2ccc(=O)[nH]c2=O)[C@H](O)[C@@H]1O	?	·	·	·	i
CCOC(=O)c1ccc(NC(=O)CCn2nnc3ccccc32)cc1	?	10%	19%	0%	i
COc1ccc(/C=N/Nc2nc(-c3cccnc3)nc3ccccc23)cc1OC	i	23%	6.5µM*	-2%	i
CN(C)CCNc1ccc2ncn3c4ccc(O)cc4c(=O)c1c23	?	?	·	?	i
CC(C)(C)C#CC(CCc1ccccc1)OS(N)(=O)=O (configuration not stated)	·	·	-8%	·	·
COc1ccc(-c2nc3ccccc3c(=O)n2NC(=O)Cc2ccccc2)cc1	i	2%	0%	-8%	15µM*
CC(C)(C)CC(=O)N1CCN(Cc2ccc3c(c2)OCO3)CC1	i	-10%	-2%	-6%[9.22 µM]	i
CCC(CC)C(=O)Nc1cccc(C(=O)NC(C)(C)C)c1	i	1%	-2%	0%	?
CC(C)NC(=O)C1(C)CN(S(C)(=O)=O)CC(=O)N1CCCN1CCOCC1 (configuration not stated)	i	·	·	·	i
CCc1ccccc1N(CC)C(=O)C1CCN(c2ncnc3c2nc2n3CCCCC2)CC1	?	23µM*	15µM*	?	?
C=CCNC(=O)c1onc(CCl)c1C(=O)OC	?	18µM*	3%	?	?
Fc1ccc(-c2nc3ccncc3[nH]2)cc1	i	-5%	?	-2%	i
O=C(Nc1ccccc1)c1cccc(N2C(=O)C3C4C=CC(C5CC45)C3C2=O)c1 (configuration not stated)	i	-29%	?	-1%	i
CCc1nc2ccc(C(=O)NCc3ccc4c(c3)OCO4)cn2c1N(C)C(=O)Cc1ccccc1	i	·	·	·	i
Cc1ccc(N=Nc2c(N)nn(-c3ccccc3)c2N)cc1	?	15µM*	?	13µM*	6.5µM*
Cc1cc(C)c(C)c(S(=O)(=O)N2CCN(CC(=O)c3c(N)n(Cc4ccccc4)c(=O)n(C)c3=O)CC2)c1C	?	13µM*	?	?	15µM*
Nc1ncccc1C(=O)OCC(=O)N1CCN(S(=O)(=O)c2ccc(Cl)cc2)CC1	i	-4%	9.2µM*	-4%	i
CCOC(=O)CSC1=NC(=O)/C(=C/c2ccc(OC)cc2)S1	12µM*	5.8µM*	?	?	?
CCCCCC(=O)N1C[C@H](n2cc(-c3ccc(F)cc3)nn2)[C@@H](O)C[C@@H]1c1ccc(C)cc1	i	·	·	·	i
SMILES	KB-3-1 cytotox	MCF10A rereplic	ELG1 repair inh	SW480 rerep	KB-V1 cytotox
COc1ccccc1Nc1nc(NCc2ccco2)nc(N)c1[N+](=O)[O-]	i	27%	18µM*	-45%	?
CC(=O)OCCN1c2ccccc2Sc2cnccc21	12µM*	·	·	·	15µM*
CC(=O)Cc1nsc(NC(=O)c2ccc(-c3cc(C(F)(F)F)ccc3Cl)o2)n1	i	3.3µM*	-17%	?	i
N#Cc1nnn2c1nc(N)c1c(F)cccc12	?	5%	·	-2%	2.9µM*
Cc1ccnc(Nc2nc(-c3c(C)nc4sccn34)cs2)c1	?	?	26µM*	-10%	?
O=C1C2CC=CCC2C(=O)N1Cc1ccccc1Cl (configuration not stated)	i	0%	-3%	-14%	i
Cc1ccc(NC(=O)CN2CCN(C(=O)C3CC3)CC2)c(F)c1	i	·	·	·	i
Cc1nn(CC(=O)Nc2ccc(Cl)cc2)c(=O)c2cc(-c3ccccc3)nn12	i	21µM*	?	15µM*	i
COc1ccc(-c2nnc(-c3ccccc3)o2)cc1OC	i	-1%	?	-1%	i
CCC(=O)N1CCN(c2ccc(Cl)cc2NC(=O)Cc2ccc(Cl)cc2)CC1	i	-9%	?	9%	3.7µM*
Cc1ccc(Nc2nc(N)nc(CN3CCN(c4ccccc4)CC3)n2)cc1Cl	i	18µM*	?	10%	16µM*
O=C(C=Cc1ccc2c(c1)OCO2)c1ccccc1	i	18µM*	·	?	i
COc1ccc(S(=O)(=O)N2CCC[C@H]2C(=O)N2CCC[C@H]2C(=O)N[C@@H](C)c2ccccc2)cc1C	i	·	·	·	i
Cc1cccc(C2=NN(c3ccc(Br)cc3)[C@@H](C(=O)N3CCOC3=O)[C@@H]2c2ccccc2)c1	i	1.5µM*	9%	?	i
COc1ccc(-n2nnnc2C(c2ccnc3ccccc23)N2CCN(C/C=C/c3ccccc3)CC2)cc1 (configuration not stated)	?	·	·	·	i
Clc1ccc(C[n+]2csc3ccccc32)cc1	i	-1%	?	-706%	23µM*
Cc1cccc(-c2cc(NCCc3cccnc3)n3nccc3n2)c1	i	·	·	·	i
COc1ccc(NC(=O)c2oc3ccccc3c2NC(=O)COc2ccccc2OC)c(OC)c1	i	-5%	?	2%	i
COc1cc(-c2cc(OC)c(O)c(OC)c2)cc(OC)c1O	?	?	·	23µM*	?
c1cncc(-c2nc(NCC3CCCO3)c3ccccc3n2)c1 (configuration not stated)	i	16%	23µM*	10%	?
CCc1nnc(NC(=O)CCC(=O)NCCc2ccccc2)s1	i	0%	-6%	1%	i
COc1ccc(CCNC(=O)CN(c2cccc([N+](=O)[O-])c2)S(C)(=O)=O)cc1	i	2%	-16%	-14%	i
